POLI inh: inhibitors of human DNA polymerase iota | Q9UNA4 | Pol iota fluorescent replication assay, 10 min | hit rate 1% among 390,000 | AID 588590 | Potency, µM (titrated, usually from 115 µM), for inactives: at the top dose activity, negative = inhibition, usual class: inhibitors; further: potency means the concentration at half of the fitted maximal effect
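Fluorescent replication assay read twice, at 0 min and 10 min after adding 50 nM (final) substrate. Enzyme (10 nM) and compounds were first incubated 15 min at room temperature; enzyme-free buffer wells were negative controls.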
PI5P4K alpha inh: blocks human PI5P4K alpha kinase activity; P48426; PI5P4Kalpha enzyme, ADP-Glo luminescence, 60 min; active compounds read low; max response, %; hit rate 1.2% among 330,000; AID 652105; active means max response of -50% or lower; inconclusive means between -30% and -50%; inactive means -30% or higher; further: value at the top dose of about 77 µM; on the % scale 0 is the no-effect control and ±100 the full control effect
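Reactions run in 0.038 M HEPES pH 7.4, 0.28 mM EGTA, 0.1% CHAPS and 5% DMSO, with PI5P4Kalpha, substrate, compound and 5 microM ATP final, one hour at room temperature. Readout is ADP-Glo luminescence.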
POLB inh: inhibitors of human DNA polymerase beta; Pol beta primer extension/strand displacement, fluorescence kinetic; P06746; Potency, µM (highest dose often 114 µM), inactives show at the top dose activity change, negative = inhibition, usual class: inhibitors; hit rate 1.3% among 340,000; further: potency means the concentration at half of the fitted maximal effect; on the % scale 0 is the no-effect control and ±100 the full control effect
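Pol beta (10 nM) was preincubated with compound for 15 min at room temperature. The reaction was then started with 50 nM substrate and read immediately and after a further 10 min at room temperature.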
POLH inh: inhibitors of human DNA polymerase eta. Q9Y253. recombinant Pol eta, fluorescent DNA replication assay. Potency, µM (doses to about 114 µM), inactives show at the highest dose activity change, negative = inhibition, most hits filed as inhibitors. hit rate 1.2% among 390,000; further: potency means the concentration at half of the fitted maximal effect; on the % scale 0 is the no-effect control and ±100 the full control effect
Target sequence (Q9Y253 whole entry, looked up): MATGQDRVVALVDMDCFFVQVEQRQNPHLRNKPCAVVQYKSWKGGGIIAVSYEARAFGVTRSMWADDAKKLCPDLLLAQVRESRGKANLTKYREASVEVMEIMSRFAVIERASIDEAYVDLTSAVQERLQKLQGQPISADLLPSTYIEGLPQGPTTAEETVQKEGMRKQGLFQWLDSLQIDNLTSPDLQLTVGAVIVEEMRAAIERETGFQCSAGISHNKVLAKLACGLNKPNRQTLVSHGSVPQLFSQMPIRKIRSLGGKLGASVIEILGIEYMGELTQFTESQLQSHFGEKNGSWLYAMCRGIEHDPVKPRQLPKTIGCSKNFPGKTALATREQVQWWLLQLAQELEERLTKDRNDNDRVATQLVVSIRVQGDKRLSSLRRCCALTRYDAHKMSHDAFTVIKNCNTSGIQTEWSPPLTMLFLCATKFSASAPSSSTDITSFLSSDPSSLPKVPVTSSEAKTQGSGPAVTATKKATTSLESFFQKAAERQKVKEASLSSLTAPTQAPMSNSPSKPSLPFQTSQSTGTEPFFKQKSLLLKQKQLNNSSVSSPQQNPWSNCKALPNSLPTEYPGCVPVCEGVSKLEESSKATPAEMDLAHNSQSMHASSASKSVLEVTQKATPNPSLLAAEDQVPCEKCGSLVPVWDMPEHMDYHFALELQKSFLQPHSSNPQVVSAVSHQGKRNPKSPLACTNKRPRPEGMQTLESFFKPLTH
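Pol eta (10 nM) was preincubated with compounds for 15 min at room temperature, after which fluorescent replication substrate (50 nM final) was added to start the reaction. Fluorescence was read kinetically at 0 and 10 min.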
Pol kappa inh: DNA polymerase kappa (human) inhibition; purified Pol kappa, fluorescent DNA synthesis assay, 10 min; Q9UBT6; Potency, µM (titrated, usually from 107 µM), for inactives: at the top dose activity, negative = inhibition, hits mostly inhibitors; AID 588579; hit rate 0.53% among 400,000; further: potency means the concentration at half of the fitted maximal effect; on the % scale 0 is the no-effect control and ±100 the full control effect
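Enzyme at 10 nM met test compounds for 15 min at room temperature. Substrate addition (50 nM final) began the reaction, which was monitored by fluorescence at 0 and 10 min.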
WRN inhibitor: inhibitors of human WRN helicase; Potency, µM (doses to about 114 µM), without a hit: top-dose activity change, negative = inhibition, actives largely listed as inhibitors; WRN helicase unwinding, fluorescent forked duplex, kinetic; hit rate 0.46% among 360,000; Q14191; AID 651768; further: potency means the concentration at half of the fitted maximal effect; on the % scale 0 is the no-effect control and ±100 the full control effect; nearly all actives have a fitted effect of over 55% in size
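Screening of the MLSMR collection measured strand separation of a quenched forked DNA duplex (100 nM) by 20 nM WRN with 2 mM ATP, all final. Compounds were preincubated with enzyme 15 min at room temperature.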
Active calls of the source: *; ? = inconclusive; · = not tested or not shown; [ ] = another dose, or the depositor's remark. Shown are actives, neighbours in structure and some others; about 2.8% of the full set was active somewhere. Unless noted, the call rests on the fitted dose curve; in most records, active means well fitted curve in the direction sought with a large enough effect; inconclusive means small, poorly fitted or top-dose-only effect, or another doubt; inactive means no such curve, though single readings can be large; an effect the other way counts as inactive or inconclusive.

SMILES | POLI inh | PI5P4K alpha inh | POLB inh | POLH inh | Pol kappa inh | WRN inhibitor
CCOC(=O)Cc1csc(SC(C)C(=O)Nc2ccc(NC(C)=O)cc2)n1 (stereo unspecified) | 2.1% | -1.0 | 89.1µM* | -18.5% | -0.2% | 4.1%
COc1ccccc1NC(=O)c1c(NCc2sccc2C)sc2c1CCCCC2 | -11.6% | · | -15.1% | -9.2% | -7.5%[60.1 µM] | ·
CCc1ccc(-n2nc3ccc(NC(=O)c4cc5ccccc5o4)cc3n2)cc1 | 12.7% | · | 5.7% | -9.4% | -7.3% | ·
CC(OC(=O)c1cccc(-n2cnnn2)c1)C(=O)Nc1cccc(Cl)c1 (stereo unspecified) | -1.0% | 3.5 | · | -13.3% | -2.1% | 1.0%
Fc1ccccc1N1CCN(C(c2ccncc2)c2nnnn2C2CCCC2)CC1 (stereo unspecified) | 79.4µM* | · | 4.2% | -12.5% | -5.1% | -3.4%
CCCCCOc1ccc(/C=c2\sc3nc(=O)c(-c4ccccc4)nn3c2=O)cc1OC | 7.2% | 2.6 | -8.0% | -2.8% | -18.9% | -21.5%
N#C/C(=C/c1ccc(OC(=O)c2ccc(Br)s2)cc1)c1nc2ccccc2[nH]1 | 59.5% | -23.4 | · | -8.2% | -27.8% | -3.1%
COc1ccc(NC(=S)NC(NC(=O)CCl)C(Cl)(Cl)Cl)c([N+](=O)[O-])c1 (stereo unspecified) | ? | -55.2* | -7.0% | 50.1µM* | -15.2% | 6.0%
COc1ccc(S(=O)(=O)N2CCC(C(=O)NC(C)c3ccccc3)CC2)cc1 (stereo unspecified) | 22.7% | · | 2.1% | -19.0% | 0.3% | ·
O=C(c1cc(-c2cccc(Br)c2)nc2ccccc12)N1CCCC1 | ? | -16.4 | 22.4µM* | -17.2% | -23.8% | -14.2%
CCn1c(C)nc2cc(C(=O)N/N=C/c3ccc(O)c(O)c3O)ccc21 | ? | -73.8* | 1.58µM* | 5.01µM* | 10µM* | 17.8µM*
CCOc1cccc(=O)c2c(C)n(C)c(C)c12 | 22.4µM* | · | ? | ? | ? | -23.7%
CCCCCCC[n+]1ccc(/C=C/c2c[nH]c3ccccc23)c2ccccc21 | ? | · | · | · | 31.6µM* | ·
O=C1C=C(c2ccc(-c3ccccc3)cc2)C[C@@H](c2ccc3c(c2)OCO3)C1 | 16.1% | 3.3 | · | -6.0% | -0.2% | -0.8%
CC(=O)n1cc(N(C(=O)CCl)c2ccc([N+](=O)[O-])cc2)c2ccccc21 | ? | 0.3 | -11.3% | 39.8µM* | -0.7% | -9.1%
O=C(/C=C/c1ccco1)OCc1nnc(-c2ccc(Cl)cc2)o1 | ? | -28.5 | 35.5µM* | -12.4% | -22.4% | -18.4%
O=C1CC(c2ccco2)Sc2nc3ccccc3n21 (stereo unspecified) | 20µM* | ? | -2.1% | 7.5% | 50.1µM* | ?
O=C(O)c1ccc(Cl)c(NC(=S)NC(=O)c2cccc(COc3ccccc3)c2)c1 | 77.7% | 8.3 | 25.1µM* | 44.7µM* | 5.3% | -15.3%[11.6 µM]
O=c1nc(Nc2ccccc2)sc2ccc([N+](=O)[O-])cc12 | 0.2% | 1.5 | ? | 15.8µM* | -12.2% | -29.1%
COc1cc(N=Nc2c(O)c3ccccc3[nH]c2=O)c(OC)cc1N=Nc1ccccc1 | -4.0% | -17.0 | ? | -18.9% | -3.2% | 0.4%
NS(=O)(=O)c1ccc(NC(=O)COc2cccc3ccccc23)cc1 | 89.1µM* | -9.0 | -19.5% | 79.4µM* | -5.6% | ?
C#CCOCCOCCOCCNc1nc(N2CCN(C(=O)C(Cc3ccc(O)cc3)n3cc(C(N)CC(C)C)nn3)CC2)nc(N2CCN(C(=O)C(Cc3cc4ccccc4[nH]3)n3cc(C(N)C(C)CC)nn3)CC2)n1 (stereo unspecified) | · | · | 50.1µM* | · | · | ·
Cc1ccc(C2C=CC(C#N)=CN2Cc2ccccc2)cc1 (stereo unspecified) | · | 4.4 | · | · | · | -12.6%
O=c1c2ccccc2nc(/C=C/c2cccnc2)n1CCc1ccccc1 | 7.94µM* | -5.0 | 17.2% | ? | -22.4% | ?
COc1ccc(NC(=O)c2ncn(-c3ccccc3)n2)cc1Cl | 11.1% | · | 0.0% | -17.6% | 7.0% | ·
Cc1ccc2nc(/C(C#N)=C\c3ccc(N4CCOCC4)o3)[nH]c2c1 | ? | -24.2 | 35.5µM* | ? | -20.1% | 44.7µM*
O=C(C[n+]1c(Cl)cc(Cl)c2ccccc21)c1ccccc1 | -12.6% | · | · | · | 8.8% | ·
N#CC1C(=O)NC(=O)C(C#N)C12CCCC2 (stereo unspecified) | · | -51.1* | · | · | · | 1.1%[57.1 µM]
COc1ccc(N=Cc2cc(Cc3ccccc3Cl)cc([N+](=O)[O-])c2O)cc1OC | ? | ? | 0.6% | 28.2µM* | -15.8% | 1.9%

Source: PubChem (National Center for Advancing Translational Sciences (NCATS))
